Assay results from PubChem BioAssay (NCATS).
Values joined by “and” are separate entries in the source; they are usually repeats but may differ in a detail not shown here. Equal values may be shown once. Inconclusive results are not listed. Active and inactive are the calls of the source. Unless noted, the call rests on the fitted dose curve; in most records, active means well fitted curve in the direction sought with a large enough effect; inconclusive means small, poorly fitted or top-dose-only effect, or another doubt; inactive means no such curve, though single readings can be large; an effect the other way counts as inactive or inconclusive.

Columns and labels:
[1] = qHTS assay to identify inhibitors of the type 1 interferon - major histocompatibility complex class I in skeletal muscle: Counter screen cell viability and HiBit confirmation (AID 1347412); conditions: iHSKM muscle cells + IFN-b, HiBiT or CellTiter-Glo, 24 h; for activity change, negative = inhibition: at 45.9 µM (top of the series); further: potency means the concentration at half of the fitted maximal effect; on activity change, negative = inhibition: on the % scale 0 is the no-effect control and ±100 the full control effect; on all read-outs here: nearly all actives have a fitted effect of over 60% in size
Method in brief: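 Duplicate plates, pinned identically: one read for HiBiT-tagged endogenous HLA-B luminescence, the other for ATP-content viability via CellTiter Glo. Cells were genome-engineered human myoblasts given 4 ng/ml IFN-b; compounds 12-pt, 1:3 from 46 uM final; 24 hr exposure.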

[2] = qHTS drug screen for cell cycle checkpoint inhibitors in PARPi-resistant BRCA-mutant ovarian cancer cell lines. (AID 1963452; calls by dose curve; further: potency means the concentration at half of the fitted maximal effect); conditions: PEO1/OlaR viability, CellTiter-Glo luminescence, 96 h; for Z-AUC: stronger effect = lower value
Method in brief: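 PEO1, PEO4 and PEO1/OlaR ovarian cancer cells, 600 per well, exposed 96 h at 37C to a dilution series. Viability read by CellTiter-Glo luminescence, normalized to DMSO and empty wells; activity summarized as Z-AUC.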

[3] = qHTS for differential inhibitors of proliferation of Plasmodium falciparum line 7G8 (AID 1815); conditions: Plasmodium falciparum 7G8 proliferation inhibition; series mostly up to 28.7 µM;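 further: parasite growth measured after three days of incubation; plate controls were vehicle wells for no effect and reference inhibitor wells for full effect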
[4] = qHTS for differential inhibitors of proliferation of Plasmodium falciparum line GB4 (AID 1816); conditions: Potency: Plasmodium falciparum GB4 proliferation inhibition; series mostly up to 28.7 µM;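 further: parasite growth measured after 72 h incubation; 0% = vehicle DMSO and -100% = reference inhibitor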
[5] = qHTS for differential inhibitors of proliferation of Plasmodium falciparum line W2 (AID 1883); conditions: Potency: Plasmodium falciparum W2 proliferation inhibition; series mostly up to 28.7 µM;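 further: parasites grown with compound for 72 h before lysis and staining; 0% = vehicle wells and -100% = control inhibitor wells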
[6] = qHTS Assay for Modulators of Human Peripheral Myelin Protein 22 (PMP22) Expression/Activity (AID 1967; active means well fitted curve in the direction sought with a large enough effect in the signal ratio; the % refers to the signal ratio;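 further: 0% = untreated cells and 100% end not stated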); conditions: Cell-based PMP22 reporter, dual-color luciferase ratio, 0% = compound-free control cells, mouse Pmp22 promoter in mouse Schwann cells; series mostly up to 115 µM
Method in brief: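 Mouse MSC80 Schwann line, Pmp22 promoter–CBG68 reporter, EF-alpha–CBR internal control. 24h compound exposure, 37 °C/5% CO2, DMEM + 10% FBS. Readout: corrected green/red luminescence ratio, normalized to untreated cells; concentration-response curves fitted and classified.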

[7] = molecular target: ATP-dependent DNA helicase Q1 (Homo sapiens) (UniProt P46063); experiment: qHTS Validation Assay for Inhibitors of RecQ-Like Dna Helicase 1 (RECQ1) (AID 2353); conditions: recombinant RECQ1 helicase DNA unwinding assay; series mostly up to 25.6 µM;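 further: plate controls were DMSO vehicle for no effect and enzyme-free control for full effect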
Chain of ATP-dependent DNA helicase Q1 (Homo sapiens) (P46063 whole entry, looked up): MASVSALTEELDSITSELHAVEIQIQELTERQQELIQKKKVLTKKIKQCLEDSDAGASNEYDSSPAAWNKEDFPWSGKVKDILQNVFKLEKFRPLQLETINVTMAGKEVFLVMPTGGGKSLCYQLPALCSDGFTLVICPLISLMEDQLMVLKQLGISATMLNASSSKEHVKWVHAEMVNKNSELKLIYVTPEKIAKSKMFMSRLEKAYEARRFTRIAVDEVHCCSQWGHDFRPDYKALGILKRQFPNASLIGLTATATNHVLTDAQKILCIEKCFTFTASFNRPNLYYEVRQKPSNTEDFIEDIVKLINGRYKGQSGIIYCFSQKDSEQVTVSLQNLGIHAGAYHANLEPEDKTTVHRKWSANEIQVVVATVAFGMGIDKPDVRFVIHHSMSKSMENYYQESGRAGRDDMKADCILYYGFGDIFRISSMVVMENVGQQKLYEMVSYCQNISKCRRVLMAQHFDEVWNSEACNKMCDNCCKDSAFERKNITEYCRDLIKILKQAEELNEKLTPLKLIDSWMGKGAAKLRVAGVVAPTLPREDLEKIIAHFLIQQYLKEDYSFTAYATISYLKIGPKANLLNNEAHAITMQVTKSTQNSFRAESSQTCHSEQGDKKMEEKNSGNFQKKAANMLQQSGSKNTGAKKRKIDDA
Method in brief: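 50 nM RECQ1T1 preincubated 15 min with compound in Tris pH 8.0 buffer with MgCl2, DTT, Tween-20 and 2.5 ug/ml poly(dI-dC); started with 200 nM TAMRA/BHQ-2 forked duplex and 2 mM ATP. Unwinding read as fluorescence (525/598 nm), two reads 2 h apart.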

[8] = AP1 Signaling Pathway (AID 357; active means well fitted curve in either direction with a large enough effect, not every such curve was filed as active;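 further: ME-180 reporter cells stimulated with EGF at its EC50 level; on the % scale 0 is the no-effect control and ±100 the full control effect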); conditions: ME-180 AP-1-bla reporter, EGF-induced, beta-lactamase ratio, 5 h
Method in brief: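 Cells are seeded overnight, exposed to compound titrations and an EC50 level of EGF for 5 hours at 37 °C, then loaded with CCF4 dye for 2.5 hours. Beta-lactamase activity under the AP-1 element is read as a blue/green ratio.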

[9] = molecular target: Cytochrome P450 1A2 (Homo sapiens) (UniProt P05177); experiment: p450-cyp1a2 (AID 410; calls by dose curve; further: potency means the concentration at half of the fitted maximal effect;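 on activity change, negative = inhibition: -100% = full effect of reference inhibitor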); conditions: recombinant CYP1A2, luciferin-ME demethylation, luminescence; series mostly up to 57 µM
Chain of Cytochrome P450 1A2 (Homo sapiens) (P05177 whole entry, looked up): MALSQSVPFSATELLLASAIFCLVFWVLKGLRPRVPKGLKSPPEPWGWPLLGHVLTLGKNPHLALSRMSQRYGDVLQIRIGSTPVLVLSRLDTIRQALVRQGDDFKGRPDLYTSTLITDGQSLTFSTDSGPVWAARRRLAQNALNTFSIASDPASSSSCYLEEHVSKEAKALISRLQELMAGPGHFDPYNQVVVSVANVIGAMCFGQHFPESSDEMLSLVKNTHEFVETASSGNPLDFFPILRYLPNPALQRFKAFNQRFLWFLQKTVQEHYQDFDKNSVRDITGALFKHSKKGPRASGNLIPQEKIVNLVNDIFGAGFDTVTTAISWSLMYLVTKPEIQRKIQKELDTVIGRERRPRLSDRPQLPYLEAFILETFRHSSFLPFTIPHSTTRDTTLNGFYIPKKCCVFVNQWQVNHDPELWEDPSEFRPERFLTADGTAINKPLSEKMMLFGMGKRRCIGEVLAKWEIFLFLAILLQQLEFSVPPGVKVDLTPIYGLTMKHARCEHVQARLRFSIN
Method in brief: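 Luminescent readout of luciferin formed from Luciferin-ME by human CYP1A2; data normalized against complete inhibition by 57 uM furafylline. Enzyme 20nM, substrate 100uM at Km, 100mM KPO4 buffer, 60 min reaction at room temperature.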

[10] = NFAT Signaling Pathway (AID 444; active means well fitted curve in either direction with a large enough effect, not every such curve was filed as active;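 further: carbachol stimulus at about its EC50 of 1 µM final; on the % scale 0 is the no-effect control and ±100 the full control effect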); conditions: Jurkat NFAT-bla M1, carbachol, beta-lactamase ratio, 5 h
Method in brief: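 Jurkat cells carrying an NFAT-driven β-lactamase reporter and co-transfected muscarinic M1 receptor were treated with compound plus carbachol (1 uM final, an EC50 level) for 5 h at 37 °C. CCF4 loading followed for 1 h at RT; 460/530 nm ratio gave %activity.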

[11] = Stat Signaling Pathway (AID 446; active means well fitted curve in either direction with a large enough effect, not every such curve was filed as active;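 further: ME-180 cervical cancer cells given 40 pM IL-6 alongside compound; SIE-controlled beta-lactamase reporter measured as 460/530 nm FRET emission ratio; on the % scale 0 is the no-effect control and ±100 the full control effect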); conditions: ME-180 SIE beta-lactamase reporter, IL-6 stimulated, 5 h
Method in brief: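 ME-180 cells carrying a SIE-driven beta-lactamase reporter are stimulated with 40 pM IL-6 for 5 h at 37C in the presence of compound. The 460/530 nm FRET substrate ratio is read after 2.5 h at RT. Data are normalised to 300 pM IL-6 and to 125 nM JAK inhibitor controls.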

[12] = molecular target: Glucocorticoid receptor (Homo sapiens) (UniProt P04150); experiment: GR-GFP Redistribution (AID 450;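 active means compounds whose dose series gives a full or clear partial fitted curve of increased nuclear translocation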; further: potency means the concentration at half of the fitted maximal effect); conditions: U2OS GR-GFP nuclear translocation, laser cytometry, 2 h
Chain of Glucocorticoid receptor (Homo sapiens) (P04150 whole entry, looked up, the tested form may be a part): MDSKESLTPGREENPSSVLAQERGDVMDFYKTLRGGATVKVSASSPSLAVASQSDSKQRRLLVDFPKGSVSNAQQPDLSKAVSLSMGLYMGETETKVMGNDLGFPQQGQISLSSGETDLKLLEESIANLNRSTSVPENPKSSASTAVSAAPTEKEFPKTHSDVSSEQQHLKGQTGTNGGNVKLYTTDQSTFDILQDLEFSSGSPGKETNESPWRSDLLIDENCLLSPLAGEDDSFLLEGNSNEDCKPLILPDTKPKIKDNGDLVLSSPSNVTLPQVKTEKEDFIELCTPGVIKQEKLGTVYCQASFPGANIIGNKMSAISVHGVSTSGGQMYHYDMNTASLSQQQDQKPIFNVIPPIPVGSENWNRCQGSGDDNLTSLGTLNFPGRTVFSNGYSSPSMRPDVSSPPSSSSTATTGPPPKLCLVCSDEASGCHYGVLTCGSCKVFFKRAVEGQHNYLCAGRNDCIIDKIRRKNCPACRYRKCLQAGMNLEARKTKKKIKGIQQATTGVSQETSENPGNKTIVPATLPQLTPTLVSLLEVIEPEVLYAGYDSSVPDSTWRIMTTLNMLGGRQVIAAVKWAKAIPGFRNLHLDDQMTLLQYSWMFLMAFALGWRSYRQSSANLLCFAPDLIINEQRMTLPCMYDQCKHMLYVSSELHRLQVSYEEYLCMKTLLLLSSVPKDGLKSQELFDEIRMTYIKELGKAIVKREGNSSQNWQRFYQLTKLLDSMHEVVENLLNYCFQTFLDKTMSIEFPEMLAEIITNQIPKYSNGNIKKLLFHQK

[13] = molecular target: Glucocorticoid receptor (Homo sapiens) (UniProt P04150); experiment: GR-EFC Redistribution (AID 451; calls by dose curve; further: potency means the concentration at half of the fitted maximal effect); conditions: CHO-K1 GR-EFC translocation, beta-gal luminescence, 2 h
Method in brief: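 CHO-K1 cells stably expressing nuclear-localized β-gal enzyme acceptor and GR fused C-terminally to the enzyme donor fragment; ligand-driven nuclear translocation restores β-gal by complementation. Compounds titrated up to 46 uM final, 2 h at 37 °C; luminescence read.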

[14] = molecular target: Guanine nucleotide-binding protein G(i) subunit alpha-1 (Homo sapiens) (UniProt P63096); experiment: qHTS Assay for Inhibitors of RGS12 GoLoco Motif Activity (Green Fluorophore) (AID 879); conditions: Galphai1/FITC-RGS12 GoLoco peptide, fluorescence polarization; series mostly up to 57.1 µM;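 further: 0% = labeled peptide with Gαi1 and full inhibition = labeled peptide alone without protein; negative values mean loss of peptide binding seen as reduced polarization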
Chain of Guanine nucleotide-binding protein G(i) subunit alpha-1 (Homo sapiens) (P63096 whole entry, looked up): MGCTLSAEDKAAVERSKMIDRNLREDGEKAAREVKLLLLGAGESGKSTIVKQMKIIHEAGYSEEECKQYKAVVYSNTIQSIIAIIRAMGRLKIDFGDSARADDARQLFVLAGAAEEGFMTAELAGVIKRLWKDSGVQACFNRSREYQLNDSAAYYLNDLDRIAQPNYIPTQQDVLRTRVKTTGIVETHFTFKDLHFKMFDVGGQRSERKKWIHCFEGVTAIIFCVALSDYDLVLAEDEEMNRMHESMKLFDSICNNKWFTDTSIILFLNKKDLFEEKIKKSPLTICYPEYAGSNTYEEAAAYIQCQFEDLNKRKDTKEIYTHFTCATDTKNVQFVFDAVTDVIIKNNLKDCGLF
Method in brief: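 Fluorescence polarization assay: 50 nM Gαi1 with 10 nM FITC-labeled RGS12 GoLoco peptide in 10 mM Tris pH 7.5, 150 mM NaCl, 0.1 mM GDP, 0.05% NP40, 10 min at room temperature with compound.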

[15] = molecular target: Pyruvate kinase (Leishmania mexicana) (UniProt Q27686); experiment: qHTS Validation Assay for Inhibitors of Leishmania Mexicana Pyruvate Kinase (AID 945);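 further: 0% = DMSO only neutral control wells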; conditions: purified L. mexicana pyruvate kinase, enzyme activity, E451W mutant enzyme; series mostly up to 57.5 µM
Chain of Pyruvate kinase (Leishmania mexicana) (Q27686 2-499 E452W): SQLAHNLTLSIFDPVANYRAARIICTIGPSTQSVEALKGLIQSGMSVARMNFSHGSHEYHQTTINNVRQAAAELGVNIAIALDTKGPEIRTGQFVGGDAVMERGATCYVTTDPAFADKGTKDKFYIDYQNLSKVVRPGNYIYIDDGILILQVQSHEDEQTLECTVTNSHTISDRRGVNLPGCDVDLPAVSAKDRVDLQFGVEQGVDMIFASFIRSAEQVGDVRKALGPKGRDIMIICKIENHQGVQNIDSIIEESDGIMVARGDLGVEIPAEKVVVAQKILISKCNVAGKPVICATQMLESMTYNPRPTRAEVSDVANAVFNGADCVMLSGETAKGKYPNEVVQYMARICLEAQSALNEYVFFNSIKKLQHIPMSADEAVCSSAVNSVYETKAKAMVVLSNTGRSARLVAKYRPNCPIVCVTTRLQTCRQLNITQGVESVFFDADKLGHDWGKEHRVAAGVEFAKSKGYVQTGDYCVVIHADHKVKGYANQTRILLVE
Method in brief: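 qHTS eight-point titrations against 0.2 nM LmPYK (E451W) in imidazole buffer pH 7.2 with 0.5 mM PEP, 0.1 mM ADP; 1 h, room temperature. Readout: PKLight luminescence, normalized to neutral DMSO wells.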

[16] = molecular target: Pyruvate kinase PKM (Homo sapiens) (UniProt P14618); experiment: qHTS Assay for Activators of Human Muscle Pyruvate Kinase (AID 954; active means well fitted curve in the direction sought with a large enough effect, not every such curve was filed as active;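 further: 0% = uninhibited enzyme and -100% = no enzyme or full thiadiazolimine inhibition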); conditions: purified human muscle pyruvate kinase, luciferase-coupled luminescence, 1 h; series mostly up to 57.5 µM
Chain of Pyruvate kinase PKM (Homo sapiens) (P14618 whole entry, looked up): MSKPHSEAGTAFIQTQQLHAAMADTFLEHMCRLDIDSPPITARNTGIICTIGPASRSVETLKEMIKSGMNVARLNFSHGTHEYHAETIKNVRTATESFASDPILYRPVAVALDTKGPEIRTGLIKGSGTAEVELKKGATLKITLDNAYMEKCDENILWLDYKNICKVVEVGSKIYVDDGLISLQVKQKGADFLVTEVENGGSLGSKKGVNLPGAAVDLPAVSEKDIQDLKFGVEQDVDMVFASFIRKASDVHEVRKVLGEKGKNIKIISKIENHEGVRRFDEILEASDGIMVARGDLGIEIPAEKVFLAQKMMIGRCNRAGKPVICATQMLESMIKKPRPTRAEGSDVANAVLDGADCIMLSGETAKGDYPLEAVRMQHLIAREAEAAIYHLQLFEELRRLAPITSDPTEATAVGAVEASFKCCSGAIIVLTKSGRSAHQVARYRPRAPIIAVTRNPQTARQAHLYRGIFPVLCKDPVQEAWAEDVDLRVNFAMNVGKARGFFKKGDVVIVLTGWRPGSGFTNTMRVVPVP
Method in brief: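 Purified human PKM2 (0.1 nM) with 0.5 mM PEP (Km) and 0.1 mM ADP in 50 mM imidazole pH 7.2, KCl, MgCl2, 1 h at room temperature; ATP formed read by coupled luciferase luminescence. Normalized to no-enzyme/110 uM thiadiazolimine inhibition; 0.3 nM enzyme column for activation.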

[17] = molecular target: alpha-glucosidase (Oryza sativa, rice) (UniProt Q653V4); experiment: Counterscreen for Glucocerebrosidase Inhibitors: qHTS Assay for Rice alpha-Glucosidase at pH 5.0 (AID 997); conditions: rice alpha-glucosidase enzyme activity; series mostly up to 76.9 µM;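 further: 0% = full activity with enzyme and -100% = basal without enzyme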
Method in brief: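 Rice alpha-glucosidase (4 nM final) with 400 uM 4-methylumbelliferyl-alpha-D-glucopyranoside in citrate buffer pH 5.0, 20 min at room temperature, stopped at pH 10; fluorescence 365/440 nm, compounds 0.7 nM–77 uM, AC50 from Hill fits.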

[18] = molecular target: RecQ-like DNA helicase BLM (Homo sapiens) (UniProt P54132); experiment: qHTS Validation Assay for Inhibitors of Bloom's syndrome helicase (BLM) (AID 2364); conditions: BLM helicase DNA unwinding, fluorescence, in vitro; series mostly up to 57.1 µM; further: potency means the concentration at half of the fitted maximal effect;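 on activity change, negative = inhibition: plate controls were DMSO vehicle for no effect and enzyme-free control for full effect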
Chain of RecQ-like DNA helicase BLM (Homo sapiens) (P54132 whole entry, looked up): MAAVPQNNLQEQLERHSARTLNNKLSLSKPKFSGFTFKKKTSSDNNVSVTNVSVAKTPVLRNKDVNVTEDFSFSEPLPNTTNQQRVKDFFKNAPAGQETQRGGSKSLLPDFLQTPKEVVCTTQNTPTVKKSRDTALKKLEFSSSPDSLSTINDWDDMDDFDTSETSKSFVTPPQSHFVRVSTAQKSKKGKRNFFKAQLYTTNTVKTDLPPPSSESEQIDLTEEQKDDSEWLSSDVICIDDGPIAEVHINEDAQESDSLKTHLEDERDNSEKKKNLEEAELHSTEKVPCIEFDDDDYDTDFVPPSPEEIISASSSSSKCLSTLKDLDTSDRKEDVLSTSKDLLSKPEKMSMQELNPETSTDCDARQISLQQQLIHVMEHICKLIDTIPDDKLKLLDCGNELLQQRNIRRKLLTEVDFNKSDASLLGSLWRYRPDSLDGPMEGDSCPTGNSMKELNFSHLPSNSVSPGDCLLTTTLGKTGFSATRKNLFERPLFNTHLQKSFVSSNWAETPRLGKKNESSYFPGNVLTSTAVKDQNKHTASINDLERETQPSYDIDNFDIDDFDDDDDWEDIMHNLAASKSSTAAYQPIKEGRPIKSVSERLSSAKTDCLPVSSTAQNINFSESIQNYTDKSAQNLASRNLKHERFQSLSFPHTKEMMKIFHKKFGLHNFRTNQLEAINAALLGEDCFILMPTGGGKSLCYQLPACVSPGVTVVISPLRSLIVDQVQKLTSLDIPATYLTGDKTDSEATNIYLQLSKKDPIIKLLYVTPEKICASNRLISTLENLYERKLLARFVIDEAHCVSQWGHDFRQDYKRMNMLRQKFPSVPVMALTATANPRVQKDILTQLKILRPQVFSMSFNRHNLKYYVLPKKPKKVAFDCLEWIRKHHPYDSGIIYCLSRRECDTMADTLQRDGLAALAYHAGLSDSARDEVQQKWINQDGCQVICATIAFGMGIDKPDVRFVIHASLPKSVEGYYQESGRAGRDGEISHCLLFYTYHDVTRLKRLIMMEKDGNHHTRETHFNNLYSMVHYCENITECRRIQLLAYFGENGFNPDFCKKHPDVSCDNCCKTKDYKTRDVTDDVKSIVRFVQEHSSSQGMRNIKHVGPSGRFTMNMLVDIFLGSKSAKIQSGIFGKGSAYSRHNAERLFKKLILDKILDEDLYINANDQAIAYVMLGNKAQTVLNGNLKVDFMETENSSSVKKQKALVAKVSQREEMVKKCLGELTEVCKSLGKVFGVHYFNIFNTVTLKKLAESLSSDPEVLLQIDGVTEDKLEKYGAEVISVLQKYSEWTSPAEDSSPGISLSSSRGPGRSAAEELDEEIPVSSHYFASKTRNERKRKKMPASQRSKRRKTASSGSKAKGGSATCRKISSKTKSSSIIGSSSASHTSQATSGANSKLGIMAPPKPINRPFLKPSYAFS
Method in brief: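 BLM 50 nM in 25 mM Tris-HCl pH 8.0, 5 mM NaCl, 2 mM MgCl2, 1 mM DTT, 0.01% Tween-20, 2.5 ug/ml poly(dI-dC); 15 min cpd preinc, RT. Start: 200 nM forked DNA + 2 mM ATP (final). TAMRA read, 2 reads 2 h apart.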

[19] = qHTS profiling for inhibitors of Plasmodium falciparum proliferation (AID 504749);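 further: 0% = DMSO vehicle and full inhibition = artemisinin control; nearly all actives have a fitted effect of over 60% in size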; conditions: P. falciparum in erythrocytes, SYBR Green DNA, 72 h, at 28.7 µM (top of the series)
Method in brief: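 Parasite proliferation within erythrocytes, 72 h exposure. Endpoint: SYBR Green I fluorescence after overnight lysis at room temperature. Controls: 0.29 uM artemisinin, DMSO.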

[20] = measured here: PEO1 parental Z-AUC
[21] = at 7.69 µM (top of the series) unless noted

COc1cc(=C2C=c3ccccc3=N2)[nH]/c1=C/c1[nH]c(C)cc1C
active: Potency ([1]; Viability) 1.25 µM

C[C@@H](Oc1cc(C(=O)Nc2ccc(C(=O)N3CCN(C)CC3)cc2)nnc1N)c1c(Cl)ccc(F)c1Cl
inactive: Z-AUC [2] -0.576 | activity change, negative = inhibition ([1]; HiBiT) -32.5%
-1.08: Z-AUC [2, 20]
-1.2: Z-AUC ([2]; measured here: PEO4 Z-AUC)

CCN(CC)CCNC(=O)c1c(C)[nH]c(/C=C2/C(=O)Nc3ccc(-c4csc(-c5ccccc5)n4)cc32)c1C
active: Potency ([1]; Viability) 24.9 µM
-0.34: Z-AUC ([2]; measured here: PEO4 Z-AUC)
inactive: Z-AUC [2] 0.984
0.413: Z-AUC [2, 20]

COc1cc(C(N)=O)ccc1NC(=O)[C@@H]1N[C@@H](CC(C)(C)C)[C@@]2(C(=O)Nc3cc(Cl)ccc32)[C@H]1c1cccc(Cl)c1F
-0.499: Z-AUC [2, 20]
-0.498: Z-AUC ([2]; measured here: PEO4 Z-AUC)
inactive: Z-AUC [2] -0.18 | activity change, negative = inhibition ([1]; Viability) -16.3%

COc1cc(=O)n(C)c2c(OCC(O)C(C)(C)O)cccc12 (configuration not stated)
inactive: Potency [3] | Potency [4] | Potency [5] | outcome [6] | Potency [7]

COc1nnc2ccc(N3CCC(c4ccc(OCCN5CCN(C)C(=O)[C@H]5C)cc4)CC3)nn12
-1.83: Z-AUC ([2]; measured here: PEO4 Z-AUC)
inactive: activity change, negative = inhibition ([1]; Viability) 14.1%
active: Potency [2] 0.195 µM
-1.72: Z-AUC [2, 20]

NC(=NCCC[C@H](N)C(=O)O)NO
inactive: activity change, negative = inhibition [8, 21] -0.154% [at 38 µM] | Potency [9] | activity change, negative = inhibition [10, 21] 10.4% [at 38 µM] | activity, negative = inhibition [11, 21] -18.2% [at 38 µM] | Potency [12] > 46 µM | Potency [13] > 46 µM | outcome [14] | Potency [15] | outcome [16] | outcome [17] | Potency [3] | Potency [4] | Potency [5] | outcome [6] | Potency [18]

NCC1OC(O[C@@H]2[C@H](O)[C@@H](OC3C(O)C(N)CC(N)C3OC3OC(CO)C(O)C(O)C3N)O[C@@H]2CO)C(N)C(O)C1O (some centres not stated)
inactive: Potency [3] | Potency [4] | Potency [5] | outcome [6] | Potency [7]

COc1c2c(nc3ccccc13)OC(C(C)(O)CO)C2 (configuration not stated)
inactive: Potency [3] | Potency [4] | Potency [5] | outcome [6]

CN1C(=O)CCC1c1cccnc1 (configuration not stated)
inactive: Potency [3] | Potency [4] | outcome [6] | Potency [18] | activity, negative = inhibition ([19]; parasite line A) 0.771% | activity, negative = inhibition ([19]; parasite line B) 4.61%

C[C@]12CCC(=O)C=C1CC[C@@H]1C2[C@@H](O)C[C@@]2(C)[C@H]1CC[C@]2(O)C(=O)CO (some centres not stated)
inactive: Potency [4] | Potency [5] | outcome [6] | Potency [18]

O=C1NC(=O)[C@@H](c2c[nH]c3ccccc23)[C@H]1c1cn2c3c(cccc13)CCC2
inactive: Z-AUC [2] -1.13 | activity change, negative = inhibition ([1]; Viability) -10.9%
-0.673: Z-AUC [2, 20]
-0.711: Z-AUC ([2]; measured here: PEO4 Z-AUC)

N[C@H](Cc1ccc(O)c(O)c1)C(=O)O
inactive: Potency [3] | Potency [4] | Potency [5] | outcome [6] | activity, negative = inhibition ([19]; parasite line A) 9.99% | activity, negative = inhibition ([19]; parasite line B) 20.6%
active: Potency [18] 28.2 µM

NCCC(=O)NCCc1cnc[nH]1
inactive: activity change, negative = inhibition ([8]; at 17.2 µM (top of the series)) -8.55% | activity change, negative = inhibition ([8]; at 38 µM (top of the series)) 7.43% | Potency [9] | activity change, negative = inhibition ([10]; at 17.2 µM (top of the series)) -0.872% | activity change, negative = inhibition ([10]; at 38 µM (top of the series)) 2.63% | activity, negative = inhibition ([11]; at 17.2 µM (top of the series)) 9.79% | activity, negative = inhibition ([11]; at 38 µM (top of the series)) -27.3% | Potency [12] > 46 µM and > 20.6 µM | Potency [13] > 46 µM and > 20.6 µM | outcome [14] | Potency [15] | outcome [16] | outcome [17] | Potency [3] | Potency [4] | Potency [5] | outcome [6]

Cc1c(C(=O)Nc2ccc(Oc3ccnc4[nH]cc(-c5ccccc5)c34)c(F)c2)c(=O)n(-c2ccc(F)cc2)n1C
0.513: Z-AUC ([2]; measured here: PEO4 Z-AUC)
0.825: Z-AUC [2, 20]
inactive: Z-AUC [2] 0.886 | activity change, negative = inhibition ([1]; Viability) -7.02%

N=C1Sc2ccccc2C2=NCCCN12
active: Potency [9] 10 µM
inactive: activity change, negative = inhibition [8, 21] 18% [at 38 µM] | activity, negative = inhibition [11, 21] -18.9% [at 38 µM] | Potency [12] > 46 µM | Potency [13] > 46 µM | outcome [14] | Potency [15] | outcome [16] | outcome [17] | Potency [7] | Potency [18]

Cc1cn([C@H]2C[C@@H](N=[N+]=[N-])[C@@H](CO)O2)c(=O)[nH]c1=O
inactive: Potency [3] | Potency [4] | Potency [5]

Nc1nc(Nc2ccccc2)nc2c1ncn2[C@@H]1O[C@H](CO)[C@H](O)[C@H]1O
inactive: outcome [6]

O=C(O)CC[C@H](NC(=O)c1ccccc1C(=O)O)C(=O)O
inactive: Potency [3] | Potency [4] | Potency [5] | outcome [6]
